Results from PMC12820563, “FoxP3 forms a head-to-head dimer in vivo and stabilizes its multimerization on adjacent microsatellites”.
In all, about 16,000 sequences were measured (“rpm ratio (pull-down/input)”: median about 0.5, highest 2% from about 5.5 on). The sample holds the highest values, similar sequences and a random draw of the others, so the mix is not that of the screen.

Target: T1, MBP-FoxP3dN (Mus musculus, UniProt Q99JB6 188-423)
T1 sequence: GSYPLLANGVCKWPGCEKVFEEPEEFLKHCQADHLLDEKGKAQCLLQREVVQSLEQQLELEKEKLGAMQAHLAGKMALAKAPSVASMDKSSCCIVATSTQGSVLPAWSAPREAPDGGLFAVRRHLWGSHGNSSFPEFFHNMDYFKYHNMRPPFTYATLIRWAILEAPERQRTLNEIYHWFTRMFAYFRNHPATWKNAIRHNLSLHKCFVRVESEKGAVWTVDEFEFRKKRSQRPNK
Experiment: PD-seq (MBP pull-down with sequencing); 20 mM Tris-HCl pH 7.5, 100 mM NaCl, 1.5 mM MgCl2, 0.4 uM protein, 0.1 uM dsDNA library, 30 min, room temperature, amylose pull-down; high values mean tight binding
Settings: protein: recombinant; tags: His6-MBP; chain copies: 2; dsDNA, one strand shown
How it was run: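 In Tris pH 7.5 buffer with NaCl and MgCl2, 0.4 µM His6-MBP-tagged mouse FoxP3 or FoxP1 fragment lacking the N-terminus, from E. coli, met 0.1 µM Klenow-filled double-stranded degenerate DNA library for 30 min at room temperature. Three washes on amylose resin followed capture of the complexes, then proteinase K release of DNA, PCR barcoding and Illumina sequencing. Binding is taken as pooled-replicate reads-per-million enrichment of pull-down relative to input.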

How did the binding signal turn out when “GATGATTGTTCTCCCAGCTGATGAATTAGCTGCTTCGAGTAAACAAATTTTCCTAATCTTTCTGTTCAAGCGCCATCTAC” was run?
The binding signal was 0.674 RPM ratio (pull-down/input).

For “GATGATTGTTCTCCCAGCTGATGAATTCTTTTATTCGAGTAAACAAATTTTCCTAATCTTTCTGTTCAAGCGCCATCTAC”, which binding signal is on record?
Its binding signal is 0.35 RPM ratio (pull-down/input).

For “GATGATTGTTCTCCCAGCTGATGAATTTGTGATGTCGAGTAAACAAATTTTCCTAATCTTTCTGTTCAAGCGCCATCTAC”, which binding signal is on record?
Its binding signal is 5.62 RPM ratio (pull-down/input).

“GATGATTGTTCTCCCAGCTGATGAATTTGTGTAGTCGAGTAAACAAATTTTCCTAATCTTTCTGTTCAAGCGCCATCTAC” was tested. Which binding signal did it give?
The binding signal was 6.14 RPM ratio (pull-down/input).

How did the binding signal turn out when “GATGATTGTTCTCCCAGCTGATGAATTGCGCTGATCGAGTAAACAAATTTTCCTAATCTTTCTGTTCAAGCGCCATCTAC” was run?
Its binding signal is 0.898 RPM ratio (pull-down/input).

“GATGATTGTTCTCCCAGCTGATGAATTAGTAGTTTCGAGTAAACAAATTTTCCTAATCTTTCTGTTCAAGCGCCATCTAC” was tested. Which binding signal did it give?
The binding signal was 1.93 RPM ratio (pull-down/input).

How did the binding signal turn out when “GATGATTGTTCTCCCAGCTGATGAATTTGCCCACTCGAGTAAACAAATTTTCCTAATCTTTCTGTTCAAGCGCCATCTAC” was run?
Its binding signal is 0.555 RPM ratio (pull-down/input).

With “GATGATTGTTCTCCCAGCTGATGAATTTTTGCTTTCGAGTAAACAAATTTTCCTAATCTTTCTGTTCAAGCGCCATCTAC” as the sequence, how does the binding signal read?
The binding signal was 0.978 RPM ratio (pull-down/input).

For “GATGATTGTTCTCCCAGCTGATGAATTGCTGCACTCGAGTAAACAAATTTTCCTAATCTTTCTGTTCAAGCGCCATCTAC”, which binding signal is on record?
The binding signal was 1.03 RPM ratio (pull-down/input).

How did the binding signal turn out when “GATGATTGTTCTCCCAGCTGATGAATTTTCCTTATCGAGTAAACAAATTTTCCTAATCTTTCTGTTCAAGCGCCATCTAC” was run?
Its binding signal is 0.31 RPM ratio (pull-down/input).

For “GATGATTGTTCTCCCAGCTGATGAATTTGCTTGTTCGAGTAAACAAATTTTCCTAATCTTTCTGTTCAAGCGCCATCTAC”, which binding signal is on record?
Its binding signal is 6.99 RPM ratio (pull-down/input).

“GATGATTGTTCTCCCAGCTGATGAATTTGTTGGTTCGAGTAAACAAATTTTCCTAATCTTTCTGTTCAAGCGCCATCTAC” was tested. Which binding signal did it give?
The binding signal was 7.67 RPM ratio (pull-down/input).

How did the binding signal turn out when “GATGATTGTTCTCCCAGCTGATGAATTGTTATATTCGAGTAAACAAATTTTCCTAATCTTTCTGTTCAAGCGCCATCTAC” was run?
The binding signal was 1.27 RPM ratio (pull-down/input).

With “GATGATTGTTCTCCCAGCTGATGAATTAGGCCTCTCGAGTAAACAAATTTTCCTAATCTTTCTGTTCAAGCGCCATCTAC” as the sequence, how does the binding signal read?
The binding signal was 5.5 RPM ratio (pull-down/input).

“GATGATTGTTCTCCCAGCTGATGAATTTTATGACTCGAGTAAACAAATTTTCCTAATCTTTCTGTTCAAGCGCCATCTAC” was tested. Which binding signal did it give?
The binding signal was 0.491 RPM ratio (pull-down/input).

How did the binding signal turn out when “GATGATTGTTCTCCCAGCTGATGAATTCCGCGCCTCGAGTAAACAAATTTTCCTAATCTTTCTGTTCAAGCGCCATCTAC” was run?
Its binding signal is 1.68 RPM ratio (pull-down/input).

“GATGATTGTTCTCCCAGCTGATGAATTTTTATTATCGAGTAAACAAATTTTCCTAATCTTTCTGTTCAAGCGCCATCTAC” was tested. Which binding signal did it give?
The binding signal was 0.779 RPM ratio (pull-down/input).

Which binding signal does the source give for “GATGATTGTTCTCCCAGCTGATGAATTCCGCATTTCGAGTAAACAAATTTTCCTAATCTTTCTGTTCAAGCGCCATCTAC” here?
Its binding signal is 6.33 RPM ratio (pull-down/input).

“GATGATTGTTCTCCCAGCTGATGAATTTTTAGGATCGAGTAAACAAATTTTCCTAATCTTTCTGTTCAAGCGCCATCTAC” was tested. Which binding signal did it give?
Its binding signal is 0.222 RPM ratio (pull-down/input).

Which binding signal does the source give for “GATGATTGTTCTCCCAGCTGATGAATTCCTGCATTCGAGTAAACAAATTTTCCTAATCTTTCTGTTCAAGCGCCATCTAC” here?
The binding signal was 5.61 RPM ratio (pull-down/input).

For “GATGATTGTTCTCCCAGCTGATGAATTACGCGCCTCGAGTAAACAAATTTTCCTAATCTTTCTGTTCAAGCGCCATCTAC”, which binding signal is on record?
The binding signal was 1.67 RPM ratio (pull-down/input).

With “GATGATTGTTCTCCCAGCTGATGAATTCACGCTTTCGAGTAAACAAATTTTCCTAATCTTTCTGTTCAAGCGCCATCTAC” as the sequence, how does the binding signal read?
The binding signal was 1.11 RPM ratio (pull-down/input).

How did the binding signal turn out when “GATGATTGTTCTCCCAGCTGATGAATTTCGCAGCTCGAGTAAACAAATTTTCCTAATCTTTCTGTTCAAGCGCCATCTAC” was run?
The binding signal was 2.01 RPM ratio (pull-down/input).

With “GATGATTGTTCTCCCAGCTGATGAATTACAGCCGTCGAGTAAACAAATTTTCCTAATCTTTCTGTTCAAGCGCCATCTAC” as the sequence, how does the binding signal read?
The binding signal was 0.412 RPM ratio (pull-down/input).

With “GATGATTGTTCTCCCAGCTGATGAATTTTGTTGGTCGAGTAAACAAATTTTCCTAATCTTTCTGTTCAAGCGCCATCTAC” as the sequence, how does the binding signal read?
Its binding signal is 7.07 RPM ratio (pull-down/input).

Which binding signal does the source give for “GATGATTGTTCTCCCAGCTGATGAATTCCGCAACTCGAGTAAACAAATTTTCCTAATCTTTCTGTTCAAGCGCCATCTAC” here?
Its binding signal is 6.11 RPM ratio (pull-down/input).

For “GATGATTGTTCTCCCAGCTGATGAATTTTGCGCCTCGAGTAAACAAATTTTCCTAATCTTTCTGTTCAAGCGCCATCTAC”, which binding signal is on record?
Its binding signal is 2.67 RPM ratio (pull-down/input).

“GATGATTGTTCTCCCAGCTGATGAATTTGGGTTGTCGAGTAAACAAATTTTCCTAATCTTTCTGTTCAAGCGCCATCTAC” was tested. Which binding signal did it give?
The binding signal was 1.1 RPM ratio (pull-down/input).

“GATGATTGTTCTCCCAGCTGATGAATTACCACCCTCGAGTAAACAAATTTTCCTAATCTTTCTGTTCAAGCGCCATCTAC” was tested. Which binding signal did it give?
Its binding signal is 0.312 RPM ratio (pull-down/input).

Which binding signal does the source give for “GATGATTGTTCTCCCAGCTGATGAATTTCGGTGCTCGAGTAAACAAATTTTCCTAATCTTTCTGTTCAAGCGCCATCTAC” here?
The binding signal was 0.541 RPM ratio (pull-down/input).

With “GATGATTGTTCTCCCAGCTGATGAATTTTACTCATCGAGTAAACAAATTTTCCTAATCTTTCTGTTCAAGCGCCATCTAC” as the sequence, how does the binding signal read?
Its binding signal is 0.402 RPM ratio (pull-down/input).

For “GATGATTGTTCTCCCAGCTGATGAATTCCTAACTTCGAGTAAACAAATTTTCCTAATCTTTCTGTTCAAGCGCCATCTAC”, which binding signal is on record?
Its binding signal is 0.231 RPM ratio (pull-down/input).

Which binding signal does the source give for “GATGATTGTTCTCCCAGCTGATGAATTTCTGTAGTCGAGTAAACAAATTTTCCTAATCTTTCTGTTCAAGCGCCATCTAC” here?
Its binding signal is 0.385 RPM ratio (pull-down/input).
